Reference: PubChem BioAssay (NCI)
About 79,000 compounds went through this panel and 15% of them were active in at least one assay; those are over-represented in the sample as a whole. Unmarked numbers belong to inactive results. The source made the active and inactive calls. Rule as the data show it: active = growth inhibition above about 70%; inactive = the rest.

Experiments:
[1] = NCI Yeast Anticancer Drug Screen. Data for the rad50 strain (AID 155);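 also: 0% = growth of vehicle-only cultures of the same strain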; conditions: S. cerevisiae rad50 strain growth inhibition, stronger effect = higher value
Procedure, shortened: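 Readout: growth inhibition relative to vehicle-treated cultures. Compound exposure was carried out in a genetically defined yeast strain deficient in DNA damage repair.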

[2] = NCI Yeast Anticancer Drug Screen. Data for the mec2-1 strain (AID 157); conditions: S. cerevisiae mec2-1 strain, stronger effect = higher value
Procedure, shortened: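 Test agents were screened against the mec2-1 yeast strain, with defined DNA repair or cell cycle alteration. Growth was scored as inhibition against vehicle-only controls.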

[3] = NCI Yeast Anticancer Drug Screen. Data for the sgs1 mgt1 strain (AID 161);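 also: 0% = growth of cultures given vehicle only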; conditions: S. cerevisiae sgs1 mgt1 strain, stronger effect = higher value
Procedure, shortened: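 Test agents were incubated with a DNA-repair-mutant yeast strain. Growth was then read and compared against vehicle-treated controls.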

[4] = NCI Yeast Anticancer Drug Screen. Data for the cln2 rad14 strain (AID 165);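 also: 0% = growth equal to vehicle treated cultures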; conditions: S. cerevisiae cln2 rad14 strain, stronger effect = higher value
Procedure, shortened: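 Growth of compound-exposed yeast (cln2 rad14 genotype) measured and expressed as inhibition relative to vehicle.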

[5] = NCI Yeast Anticancer Drug Screen. Data for the bub3 strain (AID 167); conditions: S. cerevisiae bub3 mutant strain, stronger effect = higher value
Procedure, shortened: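 Readout: yeast growth inhibition, expressed relative to vehicle-only wells. The test organism is a mutant strain from a panel with lesions in DNA repair or checkpoint genes.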

[6] = NCI Yeast Anticancer Drug Screen. Data for the mlh1 rad18 strain (AID 175); conditions: S. cerevisiae mlh1 rad18 strain growth inhibition, stronger effect = higher value
Procedure, shortened: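 In this whole-cell yeast screen, a strain with altered DNA damage repair is challenged with compound, and its growth is measured against matched vehicle-treated controls.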

[7] = at 5.0 µM (retest, dose inferred, filed as 0.5)
[8] = at 50.0 µM (retest, dose inferred, filed as 5.0)

SMILES | growth inhibition [1, 7] | growth inhibition [1, 8] | growth inhibition ([1]; at 50.0 µM) | growth inhibition [2, 7] | growth inhibition [2, 8] | growth inhibition ([2]; at 50.0 µM) | growth inhibition [3, 7] | growth inhibition [3, 8] | growth inhibition ([3]; at 50.0 µM) | growth inhibition [4, 7] | growth inhibition [4, 8] | growth inhibition ([4]; at 50.0 µM) | growth inhibition [5, 7] | growth inhibition [5, 8] | growth inhibition ([5]; at 50.0 µM) | growth inhibition [6, 7] | growth inhibition [6, 8] | growth inhibition ([6]; at 50.0 µM)
N=C1c2ccccc2-c2ccccc21 | 49% | 49% | 66% | 22% | 17% | 37.2% | 10% | 11% | 40.2% | 12% | 3% | 12.1% | 19% | 24% | 22.9% | 21% | 21% | 26.8%
C(=C/c1cnnc2ccccc12)/c1ccccn1 | 5% | 79% (active) | 67.2% | 8% | 43% | 6.2% | 6% | 44% | 14.8% | 0% | 42% | 45.8% | -7% | 28% | -4.45% | 1% | 42% | 38.4%
CCOC(=O)c1c(C)[nH]c(C(=O)C(N)C(=O)OCC)c1C (configuration not stated) | 8% | -3% | 98% (active) | 6% | -6% | 99.5% (active) | 7% | -1% | 98.8% (active) | 3% | -1% | 99.5% (active) | -3% | -5% | 99.4% (active) | 4% | -6% | 99% (active)
NC(=O)CC1CCC(c2ccccc2)CC1 (configuration not stated) | -1% | -59% | 44% | -6% | -23% | 6.95% | -1% | -14% | 77.3% (active) | 2% | -8% | -47.6% | -12% | -53% | 12.7% | 0% | -31% | 41.8%
O=C(Cl)c1ccc(N=Nc2ccccc2)cc1 | 2% | 31% | 69.5% | -1% | 23% | 37% | -1% | 14% | 47.5% | 0% | 23% | 49.2% | 1% | 21% | 65.5% | 3% | 27% | 80% (active)
Clc1ccc(/C(=C/c2ccccc2)Cn2ccnc2)cc1 | 88% (active) | 93% (active) | 75.6% (active) | 64% | 86% (active) | 78.8% (active) | 86% (active) | 90% (active) | 75% (active) | 85% (active) | 83% (active) | 70.5% (active) | 70% (active) | 93% (active) | 81% (active) | 83% (active) | 90% (active) | 78.5% (active)
CCC(CC)C(=O)O.[Ag] | 99% (active) | 99% (active) | 99.2% (active) | 99% (active) | 99% (active) | 99.6% (active) | 99% (active) | 99% (active) | 99.6% (active) | 99% (active) | 99% (active) | 99.2% (active) | 100% (active) | 99% (active) | 99.1% (active) | 99% (active) | 99% (active) | 99.2% (active)
O=c1[nH]c2c([N+](=O)[O-])cc(Cl)cc2nc1/C=C(\O)c1ccc(Cl)cc1 | -16% | 91% (active) | 96.8% (active) | 20% | 87% (active) | 95.3% (active) | -3% | 78% (active) | 95.3% (active) | -27% | 83% (active) | 65% | 17% | 87% (active) | 89.8% (active) | 13% | 95% (active) | 97.2% (active)
CCCOC1(C)CC(c2cc(OC)c(OC)c(OC)c2)c2cc3c(cc2O1)OCO3 (configuration not stated) | 5% | 96% (active) | 5.1% | 5% | 100% (active) | 7.75% | 5% | 99% (active) | -2.6% | 4% | 99% (active) | 34.7% | 5% | 99% (active) | 3.15% | 2% | 99% (active) | 18.9%
CC1=C(C(=O)NCc2ccccc2)C(c2ccccc2[N+](=O)[O-])C(C(=O)NCc2ccccc2)=C(C)N1 | 16% | 16% | 71% (active) | 9% | 9% | 84.2% (active) | -2% | -2% | 81.4% (active) | -4% | -4% | 62.9% | 15% | 15% | 81.1% (active) | 4% | 4% | 77.6% (active)
OCC(O)Cc1c(Cl)c(Cl)c(Oc2c(Cl)c(Cl)c(CC(O)CO)c(Cl)c2Cl)c(Cl)c1Cl (configuration not stated) | 5% | 7% | 11.3% | 5% | 10% | 14.6% | 18% | 16% | 4.95% | -9% | -9% | -8.05% | -1% | 11% | 64.7% | -1% | 1% | 8.75%
CC(=O)C1CCC2C1(C)CC1OC13C21C=CC2(CC(O)CCC23C)C2C(=O)OC(=O)C21 (configuration not stated) | -1% | 98% (active) | 99.4% (active) | 4% | 97% (active) | 91.5% (active) | 2% | 99% (active) | 99.3% (active) | 3% | 98% (active) | 99.6% (active) | 2% | 98% (active) | 95.7% (active) | 23% | 99% (active) | 99.2% (active)
CC12OC(=O)C(C(N)=O)=C1C=C(c1ccccc1)CC2c1ccccc1 (configuration not stated) | -1% | 23% | 65% | 12% | 53% | 43.9% | -5% | 67% | 86.8% (active) | -3% | 21% | 82.5% (active) | -4% | 60% | 87.5% (active) | 11% | 83% (active) | 86.1% (active)
Cc1oc2c(c1C(=O)c1ccccc1)C(=O)c1ccccc1C2=O | 33% | 99% (active) | 88.2% (active) | 19% | 99% (active) | 92.7% (active) | 31% | 99% (active) | 93.2% (active) | 22% | 98% (active) | 92.8% (active) | 39% | 99% (active) | 91.7% (active) | 25% | 99% (active) | 82% (active)
Nc1ccc(C(=O)/C=C/c2ccccc2O)cc1 | -3% | 37% | -21.9% | -5% | 2% | 28.1% | 15% | -1% | -9% | -19% | -14% | 2.4% | -19% | 23% | -15.8% | -6% | -1% | -1.15%
Cc1ccc(S(=O)(=O)NC(Cc2ccccc2)C(=O)CCl)cc1 (configuration not stated) | 61% | 99% (active) | 89.9% (active) | 66% | 99% (active) | 92.8% (active) | 74% (active) | 98% (active) | 88.8% (active) | 44% | 88% (active) | 84.8% (active) | 79% (active) | 99% (active) | 84.5% (active) | 86% (active) | 98% (active) | 84.7% (active)
C[C@]12CC[C@H]3[C@@H](CCC4=CC(=O)CC[C@@]43C)[C@@H]1CC[C@@H]2C(=O)C=O | 19% | 42% | 67.2% | 6% | 36% | 52.6% | 16% | 61% | 71% (active) | 5% | 21% | 39% | 1% | 17% | 41.2% | 27% | 74% (active) | 56.2%
Nc1ccc(C(=O)N/C(=C\c2ccc3c(c2)OCO3)c2nc3ccccc3s2)cc1 | 23% | 99% (active) | 97.2% (active) | -2% | 99% (active) | 98.5% (active) | 54% | 99% (active) | 98.2% (active) | 15% | 98% (active) | 96.3% (active) | 32% | 98% (active) | 97.4% (active) | 30% | 98% (active) | 98.4% (active)
C=CS(=O)(=O)Cc1ccc(Cl)cc1 | -126% | 91% (active) | 98.6% (active) | -31% | 91% (active) | 97.2% (active) | -33% | 91% (active) | 94.2% (active) | -42% | 84% (active) | 93.9% (active) | -48% | 94% (active) | 97% (active) | -108% | 95% (active) | 97.4% (active)
